# PubChem BioAssay
# Active and inactive are the calls of the source. The rule behind the calls is not given here.
# Experiment: suppressors of polyglutamine aggregation in yeast, 75Q-TubH (AID 1616)
# Conditions: S. cerevisiae 75Q-TubH polyglutamine aggregation suppression; stronger effect = higher value
row,Structure (SMILES),aggregation suppression score
1,NC(=O)c1ccc[n+]([C@@H]2O[C@H](COP(=O)([O-])OP(=O)(O)OC[C@H]3O[C@@H](n4cnc5c(N)ncnc54)[C@H](O)[C@@H]3O)[C@@H](O)[C@H]2O)c1,1.51
2,Cn1c(=O)[nH]c2ncn(C)c2c1=O,1.3
3,Cc1cc(C(C)(C)CC(C)(C)C)ccc1OCCOCC[N+](C)(C)Cc1ccccc1,-0.0187
4,Cn1c(=O)c2[nH]c(C3CCCC3)nc2n(C)c1=O,1.14
5,CC(=O)N1CCN(c2ccc(OCC3CO[C@](Cn4ccnc4)(c4ccc(Cl)cc4Cl)O3)cc2)CC1 (some centres not stated),0.126
6,CN[C@H](CC(=O)O)C(=O)O,1.66
7,CN1CCc2cccc3c2C1Cc1ccc(O)c(O)c1-3 (configuration not stated),1.03
8,COc1c2ccoc2cc2oc(=O)ccc12,0.569
9,C=C1c2c(Cl)ccc(O)c2C(O)=C2C(=O)[C@]3(O)C(O)=C(C(N)=O)C(=O)[C@@H](N(C)C)[C@@H]3[C@@H](O)[C@H]12,0.198
10,CC(CN(C)C)CN1c2ccccc2Sc2ccccc21 (configuration not stated),1.08
11,CC(C(=O)O)c1ccc(N2Cc3ccccc3C2=O)cc1 (configuration not stated),1.02
12,O=c1cc(-c2ccccc2)oc2c(O)c(O)ccc12,0.00444
13,CN1CCc2c(c3ccccc3n2Cc2ccccc2)C1,1.16
14,NC(N)=NCCCCN=C(N)N,1.37
15,NCCCCN,1.37
16,Cc1cc(/C=C/c2ccc3cc(N(C)C)ccc3[n+]2C)c(C)n1-c1ccccc1,-0.227
17,NCCSSCCN,1.2
18,CC1(C)S[C@@H]2[C@H](NC(=O)Cc3ccccc3)C(=O)N2[C@H]1C(=O)O,1.3
19,CN(C)CCOC(c1ccccc1)c1ccccc1 (tested in a mixture with another compound),0.942
20,Oc1cc(O)c2c(c1)O[C@H](c1ccc(O)c(O)c1)[C@@H](O)C2,1.05
21,C1N2CN3CN1CN(C2)C3,0.744
22,COc1cc(S(C)=O)ccc1-c1nc2ncccc2[nH]1 (configuration not stated),1.25
23,NCCCS(=O)(=O)O,1.7
24,COC(=O)[C@H]1[C@H]2C[C@H]3c4[nH]c5ccccc5c4CCN3C[C@H]2CC[C@@H]1O,1.4
25,C[N+](C)(C)CC(O)CC(=O)O (configuration not stated),1.39

# Experiment: circadian clock period modulators, cell-based, LOPAC library, luminescence reporter (AID 2774);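 note: values are relative to mean of DMSO wells on each plate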
# Conditions: circadian reporter cells, at 7 µM, actives lie on both sides
row,Structure (SMILES),period change
1,O=C(O)c1cc2cc(F)ccc2[nH]1,0.04 h (inactive)
2,Cn1c(=O)[nH]c2ncn(C)c2c1=O,-0.1 h (inactive)
3,NC1(C(=O)O)CC1,-0.01 h (inactive)
4,NCCCCN=C(N)N,0.06 h (inactive)
5,Cn1c(=O)c2[nH]c(C3CCCC3)nc2n(C)c1=O,0.02 h (inactive)
6,NCCCCC(=O)O,0.155 h (inactive)
7,CN[C@H](CC(=O)O)C(=O)O,-0.09 h (inactive)
8,CN1CCc2cccc3c2C1Cc1ccc(O)c(O)c1-3 (configuration not stated),0.35 h (inactive)
9,NC(N)=NC(=O)c1nc(Cl)c(N2CCCCCC2)nc1N,0.165 h (inactive)
10,NC(N)=NCCCCN=C(N)N,0.195 h (inactive)
11,NCCCCN,0.01 h (inactive)
12,NCCSSCCN,-0.055 h (inactive)
13,O=C1OC(=O)C2C3CCC(O3)C12 (configuration not stated),-0.06 h (inactive)
14,NC(=O)CC[C@H](N)C(=O)O,-0.065 h (inactive)
15,Oc1cc(O)c2c(c1)O[C@H](c1ccc(O)c(O)c1)[C@@H](O)C2,0.07 h (inactive)
16,NCCCS(=O)(=O)O,0.415 h (inactive)
17,COC(=O)[C@H]1[C@H]2C[C@H]3c4[nH]c5ccccc5c4CCN3C[C@H]2CC[C@@H]1O,0.015 h (inactive)
